Source: PubChem
PINK1 modulator – changes PINK1 expression; Potency, µM (titrated, usually from 76.6 µM), inactives show at the top dose activation (PINK1 increase), hits mostly activators; hit rate 0.2% among 410,000; AID 624263; PINK1 immunofluorescence, high-content cytometry, 24 h; active = well fitted activation curve with a large enough effect; inconclusive = small, poorly fitted or top-dose-only effect; cell line not stated here; note: % of control where 0% means no effect; nearly all actives have a fitted effect of over 65% in size
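Stable cell line treated 24 h with compounds at 5 concentrations (CCCP controls), then fixed and immunostained for PINK1 plus nuclear and cell stains; PINK1 immunofluorescence quantified by laser-scanning microplate cytometry.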
Epigenetic reg – epigenetic control regulation, reporter derepression. murine LDR cells, GFP reporter derepression, 30 h. hit rate 0.2% among 280,000. AID 1865. Potency, µM (top dose mostly 53.9 µM), without a hit: top-dose GFP activation, hits mostly activators; note: % of control where 0% means no effect; nearly all actives have a fitted effect of over 60% in size
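In this reporter-derepression format, murine cells bearing a silenced integrated CMV-GFP locus incubate with test compound (30 h, 37 C), then are washed and imaged; fluorescent objects of 20–120 um count as induced cells.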
GLS inh – inhibitors of human glutaminase (GLS). Potency, µM (doses to about 45.5 µM), inactives show at the highest dose activity change, negative = inhibition, usual class: inhibitors. hit rate 0.21% among 410,000. GLS enzymatic activity, qHTS titration. O94925; note: % is set by controls: 0 for no effect and ±100 for the full control effect
Target sequence (O94925 whole entry, looked up): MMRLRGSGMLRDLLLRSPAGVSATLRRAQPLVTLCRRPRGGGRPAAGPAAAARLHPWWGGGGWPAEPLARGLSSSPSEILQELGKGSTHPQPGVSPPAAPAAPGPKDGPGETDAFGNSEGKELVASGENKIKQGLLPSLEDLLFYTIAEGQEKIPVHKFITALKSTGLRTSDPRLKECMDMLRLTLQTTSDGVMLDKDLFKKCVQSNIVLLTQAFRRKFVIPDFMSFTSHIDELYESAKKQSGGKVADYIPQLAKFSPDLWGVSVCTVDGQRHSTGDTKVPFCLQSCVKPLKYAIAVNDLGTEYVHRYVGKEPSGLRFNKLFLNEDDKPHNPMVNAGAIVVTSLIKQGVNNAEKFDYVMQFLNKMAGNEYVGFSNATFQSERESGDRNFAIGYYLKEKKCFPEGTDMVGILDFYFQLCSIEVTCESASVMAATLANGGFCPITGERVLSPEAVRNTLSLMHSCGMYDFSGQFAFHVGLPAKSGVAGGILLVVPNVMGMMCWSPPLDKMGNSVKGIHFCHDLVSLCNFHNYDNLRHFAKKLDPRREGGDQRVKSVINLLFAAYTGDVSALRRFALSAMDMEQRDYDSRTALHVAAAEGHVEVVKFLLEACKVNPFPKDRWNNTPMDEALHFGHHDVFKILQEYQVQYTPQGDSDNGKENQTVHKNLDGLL
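Compounds were pin-transferred onto hKGA, after which L-glutamine (1 mM solution) and a detection mix of glutamate oxidase, HRP and Amplex Red were added. Initial and 30 min RT fluorescence reads were collected.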
Vif-APOBEC3G blk – inhibitors of Vif-APOBEC3G interaction | Q9HC16 | HeLa A3G-eYFP + Vif (tagged APOBEC3G with the HIV-1 protein that degrades it), YFP fluorescence, overnight | Potency, µM (doses to about 46.1 µM), without a hit: at the highest dose activity, negative = active, actives largely listed as inhibitors | hit rate 0.076% among 410,000; note: % is set by controls: 0 for no effect and ±100 for the full control effect; nearly all actives have a fitted effect of over 60% in size
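HeLa cells stably expressing Vif and C-terminally eYFP-tagged A3G, seeded overnight at 37 deg C, then exposed to compound by pintool overnight at 37 deg C. Rise in yellow fluorescence (Ex 488/Em 500-530, Acumen) marks blocked Vif-driven A3G degradation.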
Vif-APOBEC3F blk – blocks the Vif interaction with APOBEC3F | HeLa A3F-eYFP + Vif (tagged APOBEC3F with the HIV-1 protein that degrades it), YFP fluorescence increase | Potency, µM (titrated, usually from 46.1 µM), for the others: top-dose activity, negative = active | hit rate 0.2% among 390,000 | AID 602313; note: % of control where 0% means no effect; nearly all actives have a fitted effect of over 65% in size
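HeLa cells stably expressing A3F-eYFP plus Vif, plated and incubated overnight at 37 deg C, then exposed to compounds overnight at 37 deg C. Blocked degradation read as raised yellow fluorescence (Ex 488/Em 500-530).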
* hit, by the source's call; ? = inconclusive; . = no result shown. This is a sample that favours compounds with a hit; in the whole collection about 0.7% have one here. Unless noted, calls come from the whole dose curve; as a rule, active = well fitted curve in the direction sought with a large enough effect; inconclusive = small, poorly fitted or top-dose-only effect, or another doubt; inactive = no such curve, though single readings can be large; an effect the other way counts as inactive or inconclusive. Potency is the fitted concentration of half-maximal effect.

SMILES | PINK1 modulator | Epigenetic reg | GLS inh | Vif-APOBEC3G blk | Vif-APOBEC3F blk
COc1cccc(C(=O)NCC2Cc3cccc(-c4cccnc4)c3O2)c1 (stereo not drawn) | 0% | . | . | . | .
Cc1ccc(NCc2cc3cc4c(cc3n(CC(=O)Nc3ccc(C)cc3)c2=O)OCCO4)cc1 | 2% | -6% | ? | 5% | -3%
O=C(Cn1cc2ccccc2n1)N1CCOc2ccc(C(O)C3CCCCC3)cc2C1 (stereo not drawn) | 2% | . | . | . | .
COc1ccc(OC)c(NC(=O)c2cc(-c3cc(C)cc(C)c3O)n[nH]2)c1 | ? | . | -19% | 0% | 11µM*
Cc1cc(C(=O)OC(C(=O)Nc2cccc(C(F)(F)F)c2)c2ccccc2)c(C)o1 (stereo not drawn) | 35µM* | 0% | 0% | -1% | -30%
Cn1nnnc1SCCNCc1cc(Br)ccc1OCc1ccccc1Cl | 19% | 1% | 10% | -15% | 13µM*
O=C(O)C(Cc1ccccc1)n1cccc1 (stereo not drawn) | -1% | -2% | 13µM* | 0% | 9%
CCCN1C(=O)S/C(=C/c2ccc(N3CCOCC3)o2)C1=O | 40µM* | 10µM* | -13% | ? | ?
Cn1c(N2CCN(c3ccccn3)CC2)nc2c1c(=O)n(Cc1ccc(Cl)cc1)c(=O)n2C | 0% | 0% | ? | 1% | -5%
N/C(=N\O)c1cn(Cc2ccccc2Cl)c2ccccc12 | -1% | . | ? | 1% | -13%
COc1cc(=O)n2c(c1C(=O)NC(C)c1ccco1)CCN(Cc1ccccc1Cl)CC2 (stereo not drawn) | -1% | . | . | . | .
OCCN1CCN(c2cc(-c3ccc(CO)cc3)nc3ccnn23)CC1 | 0% | . | 10% | -1% | .
O=C1CSc2ccc(S(=O)(=O)NCc3ccccc3Cl)cc2N1 | 1% | . | -1% | 0% | 7%
COc1cc(/C=N/NC(=O)CC2C(=O)NN=C2C)ccc1O (stereo not drawn) | 1% | -4% | 21% | 0% | 11%
Cc1ccc(Cn2c(C(C)Nc3nc(-c4ccc(C)cc4)cs3)nc3cc(Cl)c(Cl)cc32)cc1 (stereo not drawn) | 14% | . | 10µM* | 0% | -13%
COc1cccc(-n2c(SCC(=O)NCCC3=CCCCC3)nc3n[nH]c(C)c3c2=N)c1 | 2% | -2% | 20µM* | -1% | -10%
Nc1c(C(=O)O)sc2nc(-c3ccc(F)cc3)cc(-c3ccccc3)c12 | 2% | ? | 22% | -18% | 11µM*
CC(Nc1nc(-c2ccc(F)cc2)cs1)c1nc2cc(Cl)c(Cl)cc2n1CCCO (stereo not drawn) | 4% | . | 7% | -29% | ?
CCCCCCc1cc2cc(S(=O)(=O)c3ccc(F)c(Cl)c3)c(=O)oc2cc1O | 13µM* | -1% | 6% | -13% | 9%
Cc1ccc(NC(=O)CN2C(=O)N/C(=C/c3cc(C)n(-c4ccc(C(=O)O)cc4)c3C)C2=O)cc1 | 0% | 1% | -9% | 2% | -12%
O=C(O)c1cc2nccc(-c3ccco3)n2n1 | 0% | -1% | 11µM* | 7% | -7%
O=C(NCc1cccc(OC(F)(F)F)c1)c1cccc2c1C(=O)c1ccc(-c3ccc(F)cc3OCc3ccccc3)cc1S2(=O)=O | 1% | . | -9% | -6% | 3%
CC(=O)c1ccccc1-c1ccc2c(c1)CC(CNC(=O)C[C@@H]1C[C@@H](C)NC(=S)N1)O2 (stereo partly drawn) | 0% | . | . | . | .
COc1ccc(OC)c(-c2cc(Cl)c3c(c2)CC(CNC(=O)[C@@H]2CCCN2C(C)=O)O3)c1 (stereo partly drawn) | 0% | . | . | . | .
CCCCOc1ccc2c(c1)/C(=C(\C(Cl)=C(Cl)Cl)[N+](=O)[O-])N2 | -4% | 0% | -8% | ? | 22µM*
SMILES | PINK1 modulator | Epigenetic reg | GLS inh | Vif-APOBEC3G blk | Vif-APOBEC3F blk
O=C(O)c1ccc2c(c1)[C@@H]1C=CC[C@@H]1[C@H](c1ccccn1)N2 | 0% | . | 2.8µM* | 6% | 3%
Cc1nn(C)c(C)c1C1C(C#N)=C(N)Oc2n[nH]c(C)c21 (stereo not drawn) | 6% | -1% | 19% | -3% | 8%
CCCCCCSc1cccc(-c2nc3ccc(C)cn3c2NCc2ccccc2)c1 | 25µM* | . | 18% | -1% | ?
Cc1ccc(NS(=O)(=O)c2cc([N+](=O)[O-])ccc2N/N=C/c2sc(N3CCOCC3)nc2-c2ccccc2)c(C)c1 | 13% | 32µM* | -2% | ? | -395%
COC(=O)c1ccc(CN2CCC3(CCC(CNC(=O)c4ccco4)O3)CC2)cc1 (stereo not drawn) | 2% | . | . | . | .
COCCNC(=S)N/N=C(\C)CCc1ccc2c(c1)OCO2 | -1% | 0% | 5% | -1% | -8%
CN=C1NN=C(c2cc(C)n(-c3c(C)n(C)n(-c4ccccc4)c3=O)c2C)CS1 | -1% | 1% | 0% | -7% | 5%
Cc1cc2nc(N3CCC(NC(C)c4nc(-c5ccccn5)no4)CC3)nc(C)c2cc1C (stereo not drawn) | 0% | . | . | . | .
Cc1ccc(NC(=O)CSc2ccccc2NC(=O)c2cccc(Cl)c2)cc1Cl | 1% | 0% | -3% | -61% | 11µM*
CCSc1nnc(NC(=O)NC(C)(C(F)(F)F)C(F)(F)F)s1 | 20µM* | 3% | -1% | -6% | 1%
Cc1cc(Br)cc2c1NC(=O)C2(c1c(C)n(C)n(-c2ccccc2)c1=O)c1c(C)n(C)n(-c2ccccc2)c1=O | -1% | -1% | 3% | -1% | 5%
CC(C)C(NS(C)(=O)=O)c1nnc2n1CCN(Cc1ccc(C#CC(C)(C)O)cc1)CC2 (stereo not drawn) | 1% | . | . | . | .
COc1ccc(N/N=C(\C#N)C(N)=O)cc1 | 0% | -1% | ? | -1% | 3%
O=C(N/N=C/c1ccoc1)c1cc(O)cc(O)c1 | 4% | . | 13µM* | 0% | 4%
COc1ccc(C(c2c(C)[nH][nH]c2=O)c2c(C)[nH][nH]c2=O)cc1Br | 1% | . | 20% | -2% | -4%
